Measured values taken from PubChem BioAssay (NCI).
Compounds without any hit were thinned out: in the full panel of roughly 83,000, 20% have a hit.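 Growth was measured after 48 h exposure to one concentration of compound in 96-well plates. Values under 10 count as active.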 Activity calls are given as the source filed them.

What follows are molecules tested on MDA-MB-468 breast (assay: NCI-60 one-dose screen, 48 h (100 = growth as untreated, 0 = no growth, -100 = all killed)). Conditions: 10 µM unless noted.

SMILES | growth
CN(c1cc2ncc(=O)[nH]c2cc1NC(N)=NCc1ccc(Cl)cc1)C1CCCCC1 | -80.8% (active)
CCOC(=O)C1OC2(CCCC2)OC1C(=O)OCC (centres undefined) | 100% (inactive)
Cc1cc(=O)c2cc3nc(-c4cccnc4)oc3c(Br)c2o1 | 96.4% (inactive)
Cn1c(=O)c2c(nc(N/N=C/c3ccccc3Cl)n2C)n(C)c1=O | 102% (inactive)
Cc1nn(-c2ccc([N+](=O)[O-])cc2)c2ncnc(NCCc3ccccc3)c12 | 111% (inactive)
Cc1cc(C)cc(NC(=O)Cn2nncc2CN2C(=O)CSC2=O)c1 | 97% (inactive)
Brc1ccc(SCN(CSc2ccc(Br)cc2)Cc2ccccc2)cc1 | 98.3% (inactive)
CC1=CNNc2c3ncnc-3ncn21 | 95.1% (inactive)
CN1CCN(Cc2ccc(NC(=O)c3cncc(C#Cc4cnc(N)c5ncccc45)c3)cc2Cl)CC1 | 85.4% (inactive)
CC1C(C)N(C(=O)CCl)c2ccccc2N1C(=O)CCl (centres undefined) | -69% (active)
COc1cc(Nc2c(C#N)cnn3cc(-c4cnn(CC(C)(C)O)c4)cc23)ccc1Cl | 65.1% (inactive)
O=C1CCc2c(sc3[nH]c(=S)n(Cc4ccc(Cl)cc4)c(=O)c23)C1 | -18.7% (active)
O=Nc1ccccc1N=O | 91.7% (inactive)
N#Cc1nc(-c2ccccc2)oc1S(=O)(=O)N1CCN(c2ccc(F)cc2)CC1 | 44.8% (inactive)
COc1cc(C(F)(F)F)ccc1-c1cc(-c2ccc(F)cc2)n[nH]1 | 75.6% (inactive)
COc1ccc(-n2cnc3c(sc4ncc(Cl)cc43)c2=O)cc1 | 93.1% (inactive)
COC(=O)c1c2c(c(C)[n+]([O-])c1C)C(=O)C(NCc1ccc(O)cc1)=CC2=O | -44.2% (active)
O=c1c2cccc3c(N4CCOCC4)ccc(c32)c2nc3ccccc3n12 | -63.5% (active)
COc1ccc(C2=NNC(c3sc(Cl)nc3Cl)C2)cc1 (centres undefined) | 70% (inactive)
Nc1c(C(=O)c2ccccc2)nnc2ncnn12 | 99.7% (inactive)
CC(=O)O.CC(=O)O.O.[Fe] | 100% (inactive)
CN(C)c1cccc2c(S(=O)(=O)Nc3cccc(-c4csc(NC(=O)CCCCCN5CCN(CCO)CC5)n4)c3)cccc12 | 79.3% (inactive)
COc1ccc([C@@H]2c3[nH]c4ccccc4c3CC3C(=O)N(C4CCN(Cc5c(F)cccc5F)CC4)CC(=O)N32)c(OC)c1 (some centres undefined) | 40.6% [5.26 µM] (inactive)
CCCC[n+]1c(/C=C\c2c(OC)cc(OC)cc2OC)ccc2ccccc21 | -31% (active)
COc1cc(-c2nc(N=Nc3c(O)[nH]c4ccc(Br)cc34)[nH]c(=O)c2C#N)cc(OC)c1OC | 103% (inactive)
COc1cccc(/C=C2\CCc3ccccc3C2=O)c1 | 63.9% (inactive)
CSC1=N/C(=C\c2cccc(OCc3ccc(Cl)cc3)c2)C(=O)N1 | 68.6% (inactive)
COc1cc(C2NC(=O)c3ccccc3N2)ccc1OCCCCCOc1c(OC)cc(C2=NOC(c3cc(OC)c(OC)c(OC)c3)C2)cc1OC (centres undefined) | 9.53% (active)
COc1ccc(-n2cc(COc3ccc4c5ccnc(C)c5n(CC(C)C)c4c3)nn2)cc1 | 35.3% (inactive)
